The record followed here is the supplement of paper PMC12024424.

The subject of test [1] is Staphylococcus aureus Sa2 (MRSA, cystic fibrosis isolate). In words: growth reduction vs untreated control (OD550); higher = stronger antibacterial activity. The conditions noted are these: 0.1 mM; 24 h. The method, then: (§1)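 Single-dose screen of the MedChem Express Drug Repurposing Library (0.1 mM, 1% DMSO) against planktonic MRSA S. aureus Sa2 (CF isolate) in TSB in 96-well plates, 37 °C aerobic, 24 h. Assays were run in triplicate and repeated twice.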

Test [2] shares this test system. Kind of test: growth reduction vs untreated control (viable cell count); higher = stronger antibacterial activity; extreme values may be limits of the assay. The following applies: 0.1 mM; 24 h. The method, then: as §1

Each structure is given as a SMILES string. Where a name gives a salt, the structure may show the parent alone.

`COc1ccc(NS(=O)(=O)c2c(F)c(F)c(F)c(F)c2F)cc1F` [Batabulin]: the growth reduction in test [1] was 95.5%; in test [2], 98%.

With `O=c1oc2ccccc2c(O)c1Cc1c(O)c2ccccc2oc1=O` [Dicoumarol], the growth reduction in test [1] and in test [2] was 100% throughout.

In the case of `Nc1ncccc1-c1nc2ccc(-c3ccccc3)nc2n1-c1ccc(C2(N)CCC2)cc1` [Miransertib], the values for the growth reduction in test [1] and in test [2] were 97.6% and 95%, respectively.

For the compound `Cc1cccc(/C=N/Nc2cc(N3CCOCC3)nc(OCCc3ccccn3)n2)c1` [Apilimod], the growth reduction is 100% in test [1] and 93% in test [2].

As to `O=C1Nc2ccc(Cl)cc2[C@@](C#CC2CC2)(C(F)(F)F)O1` [Efavirenz], the figures for the growth reduction in test [1] and in test [2] were 96.6% and 98%, respectively.

Consider `C[C@@H](NCCCc1cccc(C(F)(F)F)c1)c1cccc2ccccc12` [Cinacalcet], for which the values for the growth reduction in test [1] and in test [2] were 97.4% and 100%, respectively.

Turning to `N[C@@H]1CC[C@@H](c2ccc(Cl)c(Cl)c2)c2ccccc21` [Dasotraline (hydrochloride)], the growth reduction in test [1] and in test [2] was 100% in each case.

On to `CC(C(=O)O)c1ccc2c(c1)CC(=O)c1ccccc1S2` (stereo not given) [Zaltoprofen], for which the growth reduction in test [1] worked out at 96.7%; in test [2], 98%.

With `COc1ccc(Cl)c(Nc2nc3ccccc3nc2NS(=O)(=O)c2cccc(NC(=O)C(C)(C)N)c2)c1` [Pilaralisib], the growth reduction in test [1] and in test [2] was 100% throughout.

On to `Cc1cccc(Nc2ccccc2C(=O)O)c1C` [Mefenamic acid], for which the growth reduction in test [1] worked out at 97.3%; in test [2], 100%.
